# Tested on: HepG2
# Assay: GSK_TCMDC: Percent inhibition of human HepG2 cell line. Test compounds present at 10uM.
# Type: functional
row,Compound,Inhibition
1,Br.Nc1ccc(-c2csc(Nc3ccncc3)n2)cc1,12%
2,Cc1[nH]n(-c2cccc(C(F)(F)F)c2)c(=O)c1-c1ccc(Cl)cc1,7%
3,CCN1CCN(c2cc(C)c3cc(NC(=O)c4ccc(Br)o4)ccc3n2)CC1,0%
4,CCC(C)NS(=O)(=O)c1ccc2nc(Nc3cccc(SC)c3)n(C(C)C(C)C)c2c1 (stereo not given),0%
5,C=C(C)CSc1nc2c(c(=O)n1Cc1ccco1)C1(CCCCC1)Cc1ccccc1-2,2%
6,CC1CCc2sc(-c3nnc(SC(C)C(=O)NC4CC4)o3)cc2C1 (stereo not given),5%
7,CCNc1c2ccc(Cl)cc2nc2ccc(OC)cc12.Cl,16%
8,COc1ccc(CCN(C)CCOc2ccc(NC(=O)c3cc(SC)cc4c(=O)c5ccccc5[nH]c34)cc2)cc1OC,7%
9,Cc1cc(Cl)c(S(=O)(=O)NC2CCCC2)cc1OCC(=O)NC1CCCCC1,19%
10,Cc1ccc(C(=O)N2CCc3cc4nccc(N5CCN6CCC[C@H]6C5)c4cc32)cc1,5%
11,CCCCCC(C)N/C(=N/c1ccccc1Br)Nc1ccc([N+](=O)[O-])cc1O (stereo not given),0%
12,COC(=O)c1ccc(NC(=O)Nc2ccc(Cn3ncc(N4CCCNCC4)c(Cl)c3=O)cc2)cc1.O=C(O)C(F)(F)F,0%
13,Cl.NCCCCc1c(-c2ccc(Cl)c(Cl)c2)[nH]c2ccc(Cl)cc12,33%
14,CCCNC(=O)c1ccc(N2CCC(c3ccccc3C)CC2)nc1.O=C(O)C(F)(F)F,6%
15,CCCCCCCN1CC[C@@H](CCCc2ccnc3ccc(OC)cc23)[C@@H](CCN)C1.O=C(O)C(=O)O,50%

# — ChEMBL document CHEMBL1157539, “Thousands of chemical starting points for antimalarial lead identification” (Nature, 2010)
